Laboratory results reported in PubChem BioAssay (NCI).
Compounds without any hit were thinned out: in the full panel of roughly 83,000, 20% have a hit.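 How to read the values: 0–100, growth inhibition (40 = 60% inhibited); 0, no net growth; -100 to 0, cell death (-40 = 40% of starting cells died; -100 = all dead).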 A number with no mark means an inactive call. The source made the active and inactive calls. The calls were made as follows: active = growth percent below 10; inactive = the rest.

Columns and labels:
Assay in all cases: NCI-60 one-dose screen, 48 h (100 = growth as untreated, 0 = no growth, -100 = all killed)
Conditions in all cases: 10 µM unless noted
SR leukemia = tested on: SR leukemia
RPMI-8226 leukemia = tested on: RPMI-8226 leukemia
OVCAR-8 ovarian = tested on: OVCAR-8 ovarian
OVCAR-5 ovarian = tested on: OVCAR-5 ovarian
OVCAR-4 ovarian = tested on: OVCAR-4 ovarian
SK-OV-3 ovarian = tested on: SK-OV-3 ovarian
IGROV1 ovarian = tested on: IGROV1 ovarian
HS 578T breast = tested on: HS 578T breast
NCI/ADR-RES ovarian = tested on: NCI/ADR-RES ovarian
OVCAR-3 ovarian = tested on: OVCAR-3 ovarian

SMILES	growth (SR leukemia)	growth (RPMI-8226 leukemia)	growth (OVCAR-8 ovarian)	growth (OVCAR-5 ovarian)	growth (OVCAR-4 ovarian)	growth (SK-OV-3 ovarian)	growth (IGROV1 ovarian)	growth (HS 578T breast)	growth (NCI/ADR-RES ovarian)	growth (OVCAR-3 ovarian)
CN1CCN(Cc2ccc(NC(=O)c3cncc(C#Cc4cnc5ccc(O[C@H]6CCOC6)nn45)c3)cc2C(F)(F)F)CC1	-22.8% (active)	-15.3% (active)	-72.6% (active)	-62.5% (active)	-58.9% (active)	-26% (active)	-57.6% (active)	-34.1% (active)	-30.9% (active)	
C=CCn1c(SCC(=O)Nc2ccc(OC)cc2)nnc1-c1ccc(Cl)cc1	74.3%	105%	98%	93.9%	99.7%	101%	89.8%	92.2%	83.6%	
CCCCCc1ccc(S(=O)(=O)N(C(C)=O)c2cccc(-c3csc(N(CCN4CCN(C)CC4)C(C)=O)n3)c2)cc1	-17.7% (active)	-27.8% (active)	60.7%	92.2%	47.1%	100%	46.8%	72.8%		
CN1CCN(c2ccc(C(=O)/C=C/c3ccc(Cl)c(C(F)(F)F)c3)cc2)CC1	2.99% (active)	3.06% (active)	55%	79.7%	66%	105%	78.1%	87.3%		
Cc1ccc(-c2csc(N/N=C/c3nc4ccccc4n3C3CC3)n2)cc1	25.1%	84.8%	18.9%	105%	93.1%	120%	57.8%	88.5%		
CN1CCN(Cc2ccc(NC(=O)c3cncc(C#Cc4cnc5ccc(NC6CCOCC6)nn45)c3)cc2C(F)(F)F)CC1	-37.8% (active)	-34.1% (active)	-52.4% (active)	0.169% (active)	-29.1% (active)	-22.9% (active)	-21% (active)	-26% (active)	7.41% (active)	
O=C(Nc1cc(F)cc2cccnc12)c1cnc(N2CCOCC2)cn1	38.5%	70.5%	79.4%	65.6%	17.9%	95.2%	25.5%	98.3%	78.2%	9.55% (active)
COc1cc(OC)c(S(N)(=O)=O)cc1C(=O)/C=C/c1ccccc1	8.18% (active)	18.5%	65.3%	27.1%	77.7%	81.1%	25.7%	26.5%		
N/C(=N\OC(=O)CSc1nc2ccccc2s1)c1ccc(Cl)cc1	84.8%	99.4%	98%	100%	107%	101%	89%	97%	101%	111%
Cn1nc(Nc2ccccc2)c(C(=O)NN)c1N	107%	106%	97.5%	102%	99.9%	103%	95.4%	99.7%	93.9%	
CS(=O)(=O)c1ccc2c(c1)c1c(n2Cc2ccc(Cl)cc2)CCCC1	41.2%	55.8%	72.7%	88.1%	75.1%	97.5%	64%	85.4%	48.4%	
O=C(/C=C/Nc1ccc(S(=O)(=O)O)cc1)c1ccc(F)cc1	90.8%	95.9%	99.5%	103%	105%	117%	109%	97.3%	97.3%	
COc1cc(-c2noc(C[C@@H](NC(=O)OCc3ccccc3)C(C)C)n2)cc(OC)c1OC	95%	106%	100%	97.3%	102%	94.5%	99.5%	97.2%	104%	
O=c1[nH]c2cc(Cl)ccc2n1C1CCN(c2ccc3nnc(Cl)n3n2)CC1	81.8%	90.9%	93.4%	95.5%	88.7%	77.5%	96.6%	87.7%	99.9%	
CS(=O)c1nccc(-c2c(-c3ccc(F)c(OCc4ccc(F)cc4)c3)nc3sccn23)n1 (stereo not given)	-22.2% (active)	20.2%	89.1%	100%	101%	115%	17.7%	98.4%	107%	
CCN1C(=O)N(CC)C2SC(N/N=C/c3ccc(F)cc3)=NC21 (stereo not given)	19.4%	19.6%	2.03% (active)	48.4%	67.2%	36.6%	25.1%	11.9%	0.946% (active)	
O=C(NCCCCCCNC(=O)c1c2c(nc3ccccc13)-c1cccnc1SC2)c1c2c(nc3ccccc13)-c1cccnc1SC2	89.7%	58.9%	78.2%	57.9%	79.6%	85.7%	43.7%	83.2%	77.2%	
O=C(CCCCCCN1CC(=O)N2[C@@H](c3ccc(Cl)c(F)c3)c3[nH]c4ccccc4c3C[C@H]2C1=O)NO	45.1%	59.1%	66.5%	87.6%	84.3%	81.8%	64.5%	98.4%	101%	
N#Cc1c(-c2ccccc2)cc(-c2c[nH]c3ccccc23)nc1-c1c[nH]c2ccccc12	96.7%	101%	98.7%	103%	104%	93.3%	82.1%	93.4%	98.3%	
Cc1cnc2nc(NN)[nH]n12	101%	104%	98%	101%	104%	102%	97.6%	107%	104%	
O=C1c2c(c3c4cc(Br)ccc4[nH]c3c3ccc4ccccc4c23)C(=O)N1CCN1CCCCC1	-21.6% (active)	-36.5% (active)	-51.8% (active)	99.8%	95.2%	57%	59.8%	104%	6.23% (active)	
O=C1c2c(c3c4cccnc4[nH]c3c3ccc4ccccc4c23)C(=O)N1CCN1CCNCC1	-6.6% (active)	74.3%	50.8%	113%	105%	101%	51.7%	107%	81.4%	
COc1cc(/C=N/Nc2ccnc3cc(Cl)ccc23)cc(OC)c1O	-23.9% (active)	-9.43% (active)	-56% (active)	-5% (active)	-50.2% (active)	109%	-83.8% (active)	-38.8% (active)	2.57% (active)	
Oc1ccc(-c2nnc(SCc3ccc(O)c4ncccc34)n2-c2ccccc2)cc1	37.3%	15.5%	10.1%	34.6%	10.2%	18.7%	8.1% (active)	39.8%	8.08% (active)	
COc1cc(C(=O)c2cc(C(C)=O)c3c4ccccc4ccn23)cc(OC)c1OC	16.8%	52.3%	62.9%	69.9%	69.1%	56.2%	52.6%	40.5%	27.9%	
COc1ccc(-c2cc(-c3ccc(Cl)cc3)nc3nc(N)nn23)cc1	93.6%	108%	99.1%	101%	102%	119%	98.2%	109%	102%	
O=S(=O)(NC1CC2CCC1C2)c1ccc2c(c1)C(=NO)c1cc(S(=O)(=O)NC3CC4CCC3C4)ccc1-2 (stereo not given)	-7.47% (active)	-24.6% (active)	67%	42.5%	-52.4% (active)	86.4%	-73.7% (active)	86%	63.7%	
CCNC(=O)Oc1ccc(/C(=C(/C)c2ccc(Cl)cc2)c2ccc(OCCN(C)C)cc2)cc1	42.4%	19.3%	87.9%	84.9%	71.6%	94.2%	64.4%	80.8%	74.9%	
